The values below come from PubChem BioAssay AID431 (Sanford-Burnham Center for Chemical Genomics, 2006).

The campaign covered roughly 63,000 compounds. About 1,100 (1.7%) were called active. What follows is part of a selection rich in actives, with near analogues and random picks from the rest. Results with a measured potency or affinity are listed apart. A number with no mark means an inactive call.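 How the source made its calls: active means compounds whose percent cytotoxicity in the single-dose primary screen, scaled between solvent and toxic-drug controls, exceeds 50; inactive means the rest.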

A short description of the assay: cytotoxicity in KRAS-transformed pancreatic duct cells, primary screen, cell-based, fluorescence, HTS (AID 431).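 Further: 0% = DMSO solvent wells and 100% = doxorubicin-treated wells.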 Particulars: HPDE-C7K KRASV12 cells, Alamar Blue viability, 48 h; at 10 µM; hits give high values. For orientation: The colour change of resazurin is a common sign of viable cells or microbes.
On to `c1cncc(-c2nc(NCc3ccco3)c3ccccc3n2)c1`, for which the cytotoxicity was 10.1%.

Turning to `Cn1c(NCC(O)c2ccccc2)nc2c1c(=O)n(Cc1ccc(Cl)cc1)c(=O)n2C` (centres undefined), the cytotoxicity was 50.4% (active). Regarding `CCOC(=O)CC1=C(C(=O)OCC)C(c2ccc(OC)c(OC)c2)C(C#N)=C(N)O1` (centres undefined), the cytotoxicity is 5.7%. In the case of `CCOC(=O)c1nc2ccccc2s1`, the cytotoxicity is -9.2%. For the molecule `CCn1c2ccccc2c2cc(NC(=O)CSc3nnc(-c4ccccc4OC)n3N)ccc21`, the cytotoxicity was 66% (active). On to `CC(=O)Nc1ccc(S(=O)(=O)N2CCC(NC(C)=O)(c3cccc(F)c3)CC2)cc1`, for which the cytotoxicity was 8%. For `O=C(CSc1nnc(-c2ccco2)o1)N1CCOCC1` the value was -5.8%.

As for `CC1(C)Cc2c(sc3c2c(=N)n(Cc2ccco2)c(=O)n3CC(=O)Nc2ccccc2)CO1`, the cytotoxicity was 8.6%. `COc1ccccc1NC(=O)N(Cc1ccco1)Cc1cc2cccc(C)c2[nH]c1=O`: the cytotoxicity is -5%.

Turning to `O=C(NCCCN1CCN(CCCNC(=O)c2ccccc2F)CC1)c1ccccc1F`, the cytotoxicity was -23.8%. For `Cc1nn(C(C)(C)C)c(OC(=O)c2cccs2)c1S(=O)(=O)c1ccccc1`, the cytotoxicity was 64% (active).

Regarding `O=C(Nc1nccs1)Oc1ccccc1`, the cytotoxicity was 0.7%. As to `O=S(=O)(Nc1nccs1)c1ccc2c(c1)OCCO2`, the cytotoxicity was 5.1%. With `COc1cccc(Oc2cn[nH]c2-c2ccc(O)cc2O)c1`, the cytotoxicity was 43.9%. `COCCCN1C(=O)c2[nH]nc(-c3ccccc3O)c2C1c1cccc(Cl)c1` (centres undefined): the cytotoxicity is 18.6%. Turning to `CCOC(=O)C(NC(=O)c1ccccc1)=C1C=C(C)OC(C)=C1`, the cytotoxicity was -13.9%. For `CCc1ccc(Cn2nnc(C(=O)Nc3cccc(C)c3)c2N)cc1` the value was -0.7%; for `CC(Oc1ccc(Cl)cc1)C(=O)Nc1nccs1` (centres undefined), -6%.

`Cc1ccc(C)c(S(=O)(=O)C(C#N)c2nc3ccccc3nc2N2CC(C)OC(C)C2)c1` (centres undefined): the cytotoxicity was 59.3% (active). On to `N#CCCC12CCCCC1=Nc1ccccc12` (centres undefined), for which the cytotoxicity is -11.5%. For the molecule `CN(C)c1oc(-c2ccc(OCc3ccc(Cl)cc3)cc2)nc1C#N`, the cytotoxicity is 51.7% (active). For `CC(C)COc1ccc(C2NC(=O)NC2=O)cc1` (centres undefined), the cytotoxicity was 3.8%. `Cc1nc2ccc(C(=O)c3ccccc3)cc2[nH]1`: the cytotoxicity is 1.1%. On to `O=C1CC(N2CCN(c3ccc(F)cc3)CC2)C(=O)N1Cc1cccs1` (centres undefined), for which the cytotoxicity was -7.6%.

In the case of `COc1ccc(NS(=O)(=O)c2ccc3oc4ccccc4c3c2)cn1`, the cytotoxicity is 35.2%. `CCCN1Cc2cccc(C(=O)Nc3cc(OC)cc(OC)c3)c2C1=O`: the cytotoxicity was 16.6%. Regarding `CCOc1ccccc1OCC(=O)O`, the cytotoxicity was 6.8%.

Regarding `CC(=O)c1sc(NC(=O)c2ccco2)nc1-c1ccccc1`, the cytotoxicity was 6.3%. In the case of `N#CC1=C(N)n2c(s/c(=C\c3ccco3)c2=O)=C(C#N)C1c1ccco1` (centres undefined), the cytotoxicity is 5.8%.

For the molecule `CCNc1nc(CC)nc2c1oc1ccccc12`, the cytotoxicity is -17.1%. Turning to `O=C1c2oc3ccccc3c(=O)c2C(c2ccc(Br)cc2)N1c1ncccn1` (centres undefined), the cytotoxicity was 5.4%. Turning to `CCOC(=O)c1ccc(Oc2nc(SC)nc(N(C)C)n2)cc1`, the cytotoxicity was -21.1%.

Consider `O=C1CC(c2ccco2)CC(O)=C1C=Nc1cc(Cl)ccc1O` (centres undefined), for which the cytotoxicity was 75.8% (active).

Consider `COc1cccc(OCCn2c(C)c(/C=N/n3cnnc3)c3ccccc32)c1`, for which the cytotoxicity was 85.9% (active). Turning to `COc1ccc(-n2c(NC(=O)c3ccco3)c(C#N)c3nc4ccccc4nc32)cc1`, the cytotoxicity was 9.7%. `O=C(O)c1oc2ccccc2c1-n1cccc1`: the cytotoxicity was 7.2%. As to `CC(=O)C1=C(O)C(=O)N(Cc2ccco2)C1c1ccc(F)cc1` (centres undefined), the cytotoxicity was 8.7%. Take `CCOc1ccc(C(=O)N2CCc3cc(OC)c(OC)cc3C2)cc1OCC`: the cytotoxicity was 45.5%.

In the case of `O=C(Nc1ccc(N2CCN(C(=O)c3ccccc3)CC2)c(Cl)c1)c1ccco1`, the cytotoxicity is -11%. For `Cn1c(=O)oc2cc(S(=O)(=O)NCCc3ccccc3)ccc21` the value was -10.4%; for `CC(C)(CSc1nncn1N)NS(=O)(=O)c1ccc(Cl)cc1`, 0%. With `C=C(C)COc1ccc(-c2ncncc2Oc2ccc(OC)cc2)c(O)c1`, the cytotoxicity is 17.6%.

Consider `CC1(C)Cc2c(c(N3CCCC3)nc3sc4c(N5CCN(CCO)CC5)ncnc4c23)CO1`, for which the cytotoxicity is 67.8% (active).

On to `OCCNc1ncnc2c1c(-c1ccccc1)c(-c1ccccc1)n2Cc1ccco1`, for which the cytotoxicity is 21.6%. As to `Cc1ccc(NC(=O)NC2CCCCC2)cc1Cl`, the cytotoxicity is -4%. As to `CCOc1ccc(Cl)cc1S(=O)(=O)n1nnc2ccccc21`, the cytotoxicity is 4.6%. In the case of `Cc1onc(-c2ccccc2Cl)c1C(=O)Oc1cc(N)n(S(=O)(=O)c2ccc(F)cc2)n1`, the cytotoxicity is 36.8%. For `C/C=C/COC(=O)c1[nH]c2c(c1C)C(=O)CC(c1ccco1)C2` (centres undefined), the cytotoxicity was 69.1% (active). With `COc1ccc(C(C(=O)OC(C)CN(C)C)c2ccccc2)cc1` (centres undefined), the cytotoxicity was -8.5%. As to `CC(C)CC(NC(=O)COc1ccccc1)C(=O)O` (centres undefined), the cytotoxicity was 5.6%. For `Cc1cccc(CN2CCN(c3ccccn3)CC2)c1` the value was -9.1%; for `CC1=Nn2c(nnc2C2CCCCC2)SC1`, -19%; for `CC1CN(S(=O)(=O)c2cn(C)c(=O)n(C)c2=O)CC(C)O1` (centres undefined), 14.8%. In the case of `C=CCOC(=O)C1=C(C)Nc2nnnn2C1c1cccc(OC)c1OC` (centres undefined), the cytotoxicity was 1.2%. The result for `CCCc1nc(NC2CCCCC2)c(C#N)c2c1COC(C)(C)C2` reads -33.6%; that for `COc1cc([C@@H]2c3cc4c(cc3[C@H](O)[C@H]3COC(=O)[C@H]23)OCO4)cc(OC)c1OC`, 70% (active); that for `CCc1cc(C(=O)Cc2cnn(-c3ccccc3)c2)c(O)cc1O`, 6.7%. As for `O=S(=O)(NC1CCCC1)c1ccccc1Cl`, the cytotoxicity is -5.7%. Take `COc1ccc2c(c1)N1CCN=C1N2C`: the cytotoxicity was -12%. For `CC1Cc2cc(-c3csc(NC(=O)Cc4cccs4)n3)ccc2N1S(C)(=O)=O` (centres undefined), the cytotoxicity was 61.4% (active). For `CCOC(=O)c1ccc(NC(=O)N2CCc3ccccc32)cc1` the value was 16.1%; for `CCOC(=O)c1c(C)oc2c1c(/C=N/c1ccccn1)c(O)c1ccccc12`, 4.3%; for `Cc1ccc(S(=O)(=O)C(C#N)c2nc3ccccc3nc2N2CC(C)OC(C)C2)cc1C` (centres undefined), 76.5% (active).

For the molecule `COc1ccc(-c2cc(C(F)(F)F)nc(SCC(=O)Nc3cc(C)on3)n2)cc1`, the cytotoxicity is -11.8%.
